Screening data: PubChem, Center for Chemical Genomics, University of Michigan
Dicer processing = blocks human Dicer maturation of pre-miR-21. Q9UPY3. cat-ELCCA pre-miR-21 Dicer processing, chemiluminescence; stronger effect = higher value. z-score at 25 µM. actives 6% (n = 47,000). AID 1347074; in the data active means z-score above about 3, passing the limit was not always enough;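 further: higher signal means more uncleaved substrate so more Dicer inhibition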
Each line names hits and unclear results; the compound was inactive in the other large screens. Only a selection was taken, and hits are over-represented in it overall.

O=C1CC(N2CCN(c3ccc(Cl)cc3)CC2)C(=O)N1c1cccc(Cl)c1 (configuration not stated)	none
CN(C)c1cc(C(F)(F)F)nc2cc(C(C)(C)C)nn12	none
CCCC(=O)N(c1cc2sc(=O)oc2c2ccccc12)S(=O)(=O)c1cccs1	none
CCN(CC)CCn1c(NCc2ccccc2O)nc2ccccc21	Dicer processing 6.1
O=S(=O)(c1ccccc1)n1ccc(-c2ccc(C#Cc3ccccc3)cc2)n1	none
COc1ccc(-c2cc(=O)c3c(N)nn(-c4nc5ccccc5s4)c3o2)cc1	none
Cc1nnc2sc(-c3ccccc3N)nn12	none
CCOC(=O)c1cc2ccccc2c(=O)s1	none
Cc1c(N)cccc1-c1nn2c(C)nnc2s1	none
Cc1ccc(S(=O)(=O)Nc2ccc3ccccc3n2)cc1	none
COc1ccc(NC(=O)c2ccc([N+](=O)[O-])o2)cc1Cl	Dicer processing 3.2
COc1cc(C2C(C#N)=C(N)Oc3n[nH]c(C)c32)ccc1OC(C)=O (configuration not stated)	none
CC1CCc2c(sc(NC(=O)c3ccco3)c2C(=O)O)C1 (configuration not stated)	none
CCCS(=O)(=O)c1c(C)c(C)n(Cc2ccc(C(F)(F)F)cc2)c1N	none
CCOC(=O)N1CCc2c(sc(NC(=O)CN3CCc4ccccc43)c2C#N)C1	Dicer processing 5.26
COC(=O)C1=NOC2(CC(=O)N(c3ccc(Cl)cc3)C2=O)C1 (configuration not stated)	none
COC(=O)/C(C#N)=C/c1cccc(Br)c1	Dicer processing 9.3
COc1ccc(C2C(C(=O)OC(C)C)=C(C)NC3=C2C(=O)CC(C)(C)C3)cc1OC (configuration not stated)	none
O=C(Nc1nccs1)C1CC1(c1ccccc1)c1ccccc1 (configuration not stated)	none
CCN1C(=O)C2(/C(=C(/O)c3ccc(Cl)cc3)C(=O)C(=O)N2CCN2CCOCC2)c2ccccc21 (configuration not stated)	none
O=C1CSC2(C(=O)Nc3ccccc32)N1c1ccccc1 (configuration not stated)	none
N/C(Cc1nc2cccnc2n1C1CC1)=N\OC(=O)c1ccc(OC(F)(F)F)cc1	none
COc1cccc(C2Sc3ccccc3NC3=C2C(=O)c2ccccc23)c1OC (configuration not stated)	Dicer processing 3.63
COc1cccc(-c2nc(-c3ccc(Cl)cc3)no2)c1	Dicer processing 3
COc1ccc2c(=O)cc(-c3ccccc3)oc2c1	none
COc1cc(C(=O)Oc2c(Cl)cc(Cl)cc2C=Nc2cccc([N+](=O)[O-])c2)cc(OC)c1OC	none
Cc1cc2n(n1)C(c1ccccc1O)Nc1c(C)cccc1-2 (configuration not stated)	Dicer processing 5.2
CCOC(=O)CCN1C(=O)c2ccccc2C1=O	none
COC(=O)c1ccc(C2c3c(oc4ccccc4c3=O)C(=O)N2c2ccc(C)cn2)cc1 (configuration not stated)	none
O=C(Nc1cccs1)Nc1ccccc1N1CCCCC1	none
O=C(NC(=S)NNc1ncc(C(F)(F)F)cc1Cl)c1ccccc1	none
CC(C)(C)OC(=O)C(C)(C)Sc1ccc(C(F)(F)F)cn1	none
Cc1coc(C)c1C(=O)CC1(O)C(=O)N(C)c2ccccc21 (configuration not stated)	Dicer processing 3.4
Cc1cccn2cc(-c3cccc(S(=O)(=O)N4CC(C)OC(C)C4)c3)nc12 (configuration not stated)	none
O=C(O)c1cccc(-c2cccc(C(=O)O)c2)c1	Dicer processing 6.2
Cc1ccc(C)c(S(=O)(=O)Nc2ccc3oc(C)c(C(=O)O)c3c2)c1	none
Brc1ccc(-c2csc(Nc3ccncc3)n2)cc1	none
COc1ccc(C(=O)Oc2cc3c4c(c2)C(C)=CC(C)(C)N4C(=O)C3=O)cc1	none
CC(C)(C)c1ccc(-c2nnc(NC(=O)c3cccs3)s2)cc1	none
Cc1cc(O)cc(C)c1NS(=O)(=O)c1ccccc1	Dicer processing 3.5
Nn1c(-c2ccc(Cl)cc2)n[nH]c1=S	none
Cc1c2c(=O)n(-c3ccccc3)[nH]c2cc(=O)n1Cc1cccnc1	none
COc1ccc(C2CC(=O)C3=C(C2)NC(C)=C(C(=O)OC(C)C)C3c2ccc(F)cc2)cc1 (configuration not stated)	none
COC(=O)c1scc2c(OC)cc(C(F)(F)F)nc12	none
Oc1ccc(Cl)cc1-c1csnn1	none
FC(F)(F)c1cc(Cl)c2c(c1)N=C(c1ccccc1)CC(c1ccccc1)=N2	none
Cc1ccc(-c2nc(-c3cc(Cl)c(Cl)s3)cs2)cc1	none
O=C(O)C1=C(C(=O)Nc2ccccc2)CCCC1	none
Cc1ccnc(NC(c2cccc(F)c2)c2ccc3cccnc3c2O)c1 (configuration not stated)	Dicer processing 10.9
COc1ccc(-c2nc(N)c(C#N)c(-c3ccco3)c2C)cc1	none
O=S(=O)(Nc1nc(SCc2ccc(Cl)cc2)n[nH]1)c1ccc(F)cc1	none
CC(C)c1ccc(C2C(C(=O)c3cccs3)=C(O)C(=O)N2CCN2CCOCC2)cc1 (configuration not stated)	none
COc1ccc(N2C(=O)CCC2=O)cc1	none
Cn1c(=O)c2c(nc(SCC(=O)NC(C)(C)C)n2C)n(C)c1=O	none
O=C(O)c1ccc2oc3c(Cl)cccc3c(=O)c2c1	none
O=C(Nc1ccc2oc(-c3cccc(F)c3)nc2c1)c1ccc([N+](=O)[O-])o1	none
N=S(=O)(c1ccc(Cl)cc1)c1cccs1 (configuration not stated)	none
CCOC(=O)CSc1sc(C(=O)OCC)c2c1C(O)CCC2 (configuration not stated)	none
N=C(N)SCc1c(F)cccc1Cl	none
CCCOc1ccc(C2C(C#N)=C(N)Oc3n[nH]c(C(C)(C)C)c32)cc1 (configuration not stated)	none
O=C(Nc1ccccc1Cl)C1Sc2nnc(-c3ccccc3)n2NC1c1ccccc1 (configuration not stated)	none
O=S(=O)(c1ccc(-n2cccn2)cc1)N1CCCc2ccccc21	none
Cc1ccc(C2CC(c3ccc(OCc4ccccc4)cc3)n3nc(N)nc3N2)cc1 (configuration not stated)	none
CSCCC1Oc2ccccc2C2CC(c3cc(C)ccc3O)=NN12 (configuration not stated)	none
NC(=O)Nc1nc2cc(Br)ccc2[nH]c1=O	none
CCC12CN3CC(CC)(CN(C1)C3c1ccccc1F)C2=O (configuration not stated)	none
CSc1ccc(C2Nc3c(C)cccc3-c3cc(C)nn32)cc1 (configuration not stated)	Dicer processing 3.93
Fc1cccc(NC(=S)NC(c2ccccc2)c2ccccc2)c1	Dicer processing 4.9
CCSCCOC(=O)C1=C(C)NC2=C(C(=O)CC(c3ccccc3)C2)C1c1ccccc1F (configuration not stated)	Dicer processing 4
CCN(CC)CCn1c(NCc2ccccc2Cl)nc2ccccc21	none
CC(C)(C)S(=O)(=O)c1ccc(C(=O)O)s1	none
O=C(CSc1c(Cl)c(Cl)cc(Cl)c1Cl)Nc1ccc(Cl)cc1	none
CCOC(=O)c1c(C)n(-c2ccc(Br)cc2)c2ccc(O)cc12	none
Nc1nc2nc(-c3ccc(OCc4ccccc4)cc3)cc(C(F)(F)F)n2n1	none
COc1ccc(-c2nc3n(n2)C(c2ccc(Cl)cc2)C2=C(CCCC2=O)N3)cc1 (configuration not stated)	none
O=C(CSc1nc2ccccc2nc1N1CCOCC1)N1CCOCC1	Dicer processing 4.9
O=C(Nc1cc(Cl)cc(Cl)c1)c1cc(Cl)c(-n2cccc2)c(Cl)c1	none
COc1ccc(C2C(C(=O)OC3CCCCC3)=C(C)NC3=C2C(=O)CC(C)(C)C3)cc1O (configuration not stated)	none
Cc1cccc(NCN2C(=O)c3ccccc3C2=O)c1C	none
CCS(=O)(=O)c1ccc2nc(SCc3ccccc3Cl)oc2c1	none
O=C(CC1(O)C(=O)N(Cc2ccccc2)c2ccccc21)c1ccc(Cl)cc1 (configuration not stated)	Dicer processing 3
CCCCCSc1nnc2[nH]c(=O)cc(N)n12	Dicer processing 4.47
